Assay outcomes as filed in PubChem BioAssay.
This is a sample that favours compounds with a hit; in the whole collection about 3.2% have one here.
Tau fibril ThT – tau fibrillization inhibition (ThT binding) | AID 1460 | actives 2.1% (n = 270,000) | P10636 | recombinant tau K18 P301L, heparin-induced fibrillization, ThT fluorescence | Potency, µM (highest dose often 57.4 µM), without a hit: at the top dose activity, negative = inhibition, most hits filed as inhibitors; note: nearly all actives have a fitted effect of over 55% in size
Target sequence (P10636 561-689 P618L limits assumed): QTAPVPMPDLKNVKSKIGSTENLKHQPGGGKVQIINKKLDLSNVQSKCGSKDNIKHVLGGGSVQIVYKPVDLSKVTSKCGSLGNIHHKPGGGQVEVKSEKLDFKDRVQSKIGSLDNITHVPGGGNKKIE
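Heparin-induced fibrillization of the P301L-mutant K18 repeat-domain fragment of human tau was followed by ThT binding in quantitative high-throughput format.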
TR SRC2 fluor cs – Texas Red fluorescence interference in TRb-SRC2 counter-screen | Potency, µM (top dose mostly 106 µM), for the others: at the top dose fluorescence change, negative = quenching | TRb/SRC2 Texas Red total fluorescence interference | actives 0.29% (n = 280,000) | AID 1479; active = well fitted curve in either direction with a large enough effect; inconclusive = small, poorly fitted or top-dose-only effect
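Human TRβ ligand-binding domain (0.6 uM) and Texas Red SRC2 peptide (20 nM) in Tris buffer with 1 uM T3 and 5% DMSO were incubated with pinned compound for 5 hr at ambient temperature. Total fluorescence was computed as S + 2P (555/632 nm).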
TRb SRC2 PPI – inhibitors of human thyroid hormone receptor beta-SRC2 interaction. actives 0.065% (n = 280,000). P10828. TRbeta-SRC2 peptide binding, fluorescence polarization; receptor liganded with 1 µM T3. Potency, µM (titrated, usually from 106 µM), without a hit: at the top dose activity change, negative = inhibition, most hits filed as inhibitors;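 note: plate controls were bound peptide for no effect and peptide without receptor for full effect; nearly all actives have a fitted effect of over 50% in size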
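Human TRb ligand-binding domain (0.6 uM) is mixed with 20 nM Texas Red SRC2 peptide and 1 uM T3; after compound addition and 5 hr at ambient temperature, polarization is measured and normalized to unbound and bound controls.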
Tau fluor cs – counter-screen for tau fibril formation inhibitors; Potency, µM (series often up to 57.7 µM), inactives show top-dose activity change, negative = decrease; actives 0.93% (n = 280,000); tau K18 P301L Alexa594 fluorescence, heparin fibrillization; note: nearly all actives have a fitted effect of over 55% in size
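Human K18 P301L tau (15 uM unlabeled plus 0.24 uM Alexa 594-labeled, final) in 100 mM sodium acetate pH 7 was mixed with compound and 20 uM heparin and incubated 6 hr at 37 C.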
GoLoco inh red – RGS12 GoLoco-Gai1 interaction inhibition; Gai1:RGS12 GoLoco peptide FP, rhodamine, 10 min; Potency, µM (top dose mostly 61.6 µM), without a hit: at the top dose activity, negative = inhibition, hits mostly inhibitors; actives 0.44% (n = 230,000); active = well fitted inhibition curve with a large enough effect, not every such curve was filed as active; inactive = no such curve, though single readings can be large or run the other way; note: nearly all actives have a fitted effect of over 30% in size
Target sequence (P63096 whole entry, looked up): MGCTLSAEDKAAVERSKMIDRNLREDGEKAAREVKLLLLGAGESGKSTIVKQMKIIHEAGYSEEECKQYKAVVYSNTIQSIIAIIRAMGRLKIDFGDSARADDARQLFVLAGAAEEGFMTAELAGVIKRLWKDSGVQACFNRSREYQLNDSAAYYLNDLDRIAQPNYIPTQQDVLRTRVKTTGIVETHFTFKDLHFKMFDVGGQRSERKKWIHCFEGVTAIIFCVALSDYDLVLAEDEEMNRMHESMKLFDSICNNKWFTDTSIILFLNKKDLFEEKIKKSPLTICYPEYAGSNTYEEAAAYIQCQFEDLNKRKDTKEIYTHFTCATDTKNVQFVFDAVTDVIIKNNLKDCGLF
Tau FP inhib – inhibitors of human tau fibril formation | K18 P301L tau heparin fibrillization, Alexa594 FP, 6 h | actives 0.39% (n = 280,000) | P10636 | Potency, µM (top dose mostly 57.7 µM), without a hit: top-dose activity, negative = inhibition, usual class: inhibitors; note: nearly all actives have a fitted effect of over 55% in size
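Heparin (20 uM) drove fibril formation of recombinant tau K18 P301L, 15 uM unlabeled with 0.24 uM Alexa 594 label, for 6 hr at 37 C in 100 mM sodium acetate pH 7. Fluorescence polarization (555/632 nm) read 1 hr after 30 uM ThT.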
An asterisk follows results filed as active; [ ] = remark or other dose. Unless noted, calls come from the whole dose curve; as a rule, active = well fitted curve in the direction sought with a large enough effect; inconclusive = small, poorly fitted or top-dose-only effect, or another doubt; inactive = no such curve, though single readings can be large; an effect the other way counts as inactive or inconclusive. Unless noted, % is set by controls: 0 for no effect and ±100 for the full control effect; potency is the fitted concentration of half-maximal effect.

What do the screens show for `O=C(NNc1c2ccccc2nc2ccccc12)c1cccc(O)c1`?
Tau fibril ThT: 2.8µM*; TR SRC2 fluor cs: -14%; TRb SRC2 PPI: -6%; Tau fluor cs: 14µM*[quencher]; GoLoco inh red: 30%; Tau FP inhib: 13%

Results for CC(C)NC(=O)c1sc2nc3c(c(-c4cccs4)c2c1N)CN(C)CC3 ?
Tau fibril ThT: inconclusive; TR SRC2 fluor cs: -3%; TRb SRC2 PPI: -2%; Tau fluor cs: -20%; GoLoco inh red: 5%; Tau FP inhib: -3%

How did COc1cccc2c1C(=N)c1c(O)c3c(c(O)c1C2=O)C[C@](O)(C(C)=O)C[C@@H]3O[C@H]1C[C@H](N)[C@@H](O)[C@H](C)O1 do in these assays?
GoLoco inh red: 0%[14.2 µM]

Results for CC(=O)[C@H](C(=N)C#N)C(=O)Nc1ccccc1 ?
GoLoco inh red: -6%[14.2 µM]

What do the screens show for `COc1cccc(N)c1`?
TR SRC2 fluor cs: -2%; TRb SRC2 PPI: 0%; GoLoco inh red: 1%

What do the screens show for `Fc1ccc(Nc2nc(-c3ccoc3)nc3ccccc23)cc1`?
GoLoco inh red: 25%

How did CCC(C)c1cc([N+](=O)[O-])cc([N+](=O)[O-])c1OC(=O)OC(C)C (stereo unspecified) do in these assays?
TR SRC2 fluor cs: -2%; TRb SRC2 PPI: 1%

How did Cc1ccc(C2=NN=C(NC(=O)CSc3nnc4c5ccccc5n(C)c4n3)SC2)cc1 do in these assays?
Tau fibril ThT: 2.8µM*; TR SRC2 fluor cs: -5%; TRb SRC2 PPI: 4%; Tau fluor cs: -22%; GoLoco inh red: -5%; Tau FP inhib: inconclusive

Results for CCN(CC)S(=O)(=O)c1nnc(NC(=O)COc2cccc(C)c2)s1 ?
Tau fibril ThT: inconclusive; TR SRC2 fluor cs: 3.2µM*[quencher]; TRb SRC2 PPI: -10%; Tau fluor cs: 4%; Tau FP inhib: 8%

How did CSc1ccc(-c2nc3cnccn3c2Nc2ccc3c(c2)OCO3)cc1 do in these assays?
Tau fibril ThT: inconclusive; TR SRC2 fluor cs: -4%; TRb SRC2 PPI: 1%; Tau fluor cs: inconclusive; GoLoco inh red: -11%; Tau FP inhib: inconclusive

What do the screens show for `O=C(NCc1ccccc1Cl)c1cnc(N2CCCCC2)c2ccccc12`?
Tau fibril ThT: -10%; TR SRC2 fluor cs: 1585µM*[quencher]; TRb SRC2 PPI: -15%; Tau fluor cs: -7%; Tau FP inhib: 7%

What do the screens show for `CN1/C(=C\C(=S)NC(=O)c2cccc(Br)c2)C(C)(C)c2ccccc21`?
Tau fibril ThT: 7.1µM*; TR SRC2 fluor cs: 5%; TRb SRC2 PPI: 12%; Tau fluor cs: 9%; Tau FP inhib: 11%

Results for O=C(NNc1ccc(O)cc1)c1ccc(Br)cc1 ?
Tau fibril ThT: 16µM*; TR SRC2 fluor cs: 1%; TRb SRC2 PPI: -4%; Tau fluor cs: inconclusive; GoLoco inh red: -8%; Tau FP inhib: inconclusive

What do the screens show for `CCOC(=O)N1CCC(N2Cc3cccc(C(=O)Nc4cccc(F)c4)c3C2=O)CC1`?
Tau fibril ThT: inconclusive; TR SRC2 fluor cs: -1%; TRb SRC2 PPI: 7%; Tau fluor cs: 4µM*[quencher]; GoLoco inh red: 11%; Tau FP inhib: inconclusive

Results for COc1ccc2[nH]c(C)c(CCNC(=S)Nc3cccc(C)c3)c2c1 ?
Tau fibril ThT: inconclusive; TR SRC2 fluor cs: -6%; TRb SRC2 PPI: 5%; Tau fluor cs: 16µM*[quencher]; GoLoco inh red: 8%; Tau FP inhib: 15%
